Test results reported in PubChem BioAssay (EPA / NIEHS).
Inconclusive results are not listed. Active and inactive are the calls of the source. The calls were made as follows: active = hit-call score of the fitted dose curve at least 0.9, where 1 is the maximum; inconclusive = response in the unintended direction; inactive = score below 0.9.

Experiments:
[1] = biological target: Androgen Receptor/SRC-1 Co-activator, AR (gene 367) (UniProt P10275); assay: OT_AR_ARSRC1_0960: Odyssey Thera (OT) 16-hour HEK293T Protein-Complementation Assay for Androgen Receptor/SRC-1 Co-activator (AID 2283353);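 also: actives raise the signal above DMSO so potency reflects increased AR and SRC-1 complex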
In short: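 HEK293T cells stably expressing AR and SRC-1 fused to Venus YFP fragments, imaged 16 h after dosing. Nuclear/cytoplasmic fluorescence ratio at 488 nm from at least 400 cells per image; gain of signal relative to DMSO.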

[2] = biological target: Androgen Receptor/SRC-1 Co-activator, AR (gene 367) (UniProt P10275); assay: OT_AR_ARSRC1_0480: Odyssey Thera (OT) 8-hour HEK293T Protein-Complementation Assay for Androgen Receptor/SRC-1 Co-activator (AID 2283354);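 also: hits raise the complementation signal above DMSO so AC50 marks enhancers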
In short: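 HEK293T cells stably expressing AR and SRC-1 fused to Venus YFP fragments, imaged 8 h after dosing. Complementation fluorescence scored as nuclear/cytoplasmic ratio at 488 nm in at least 400 cells per image; gain fitted versus DMSO.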

[3] = biological target: T1, Estrogen receptor (Homo sapiens) + Estrogen receptor beta (Homo sapiens) (UniProt P03372+Q92731); assay: OT_ER_ERaERb_1440: Odyssey Thera (OT) 24-hour HEK293T Protein-Complementation Assay for Estrogen Receptor-alpha/-beta Homodimer (AID 2283356);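 also: heteromer of ER alpha and ER beta binding domains; hits raise reporter fluorescence and both agonists and antagonists give an increase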
In short: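 Readout: mean fluorescence intensity in nucleus (agonists) or nucleus plus cytoplasm (antagonists), read by laser scanning cytometer after 24 h compound exposure of HEK293T cells carrying ERα/ERβ LBD fragment-complementation constructs; DMSO baseline.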

[4] = biological target: Estrogen receptor beta (Homo sapiens) (UniProt Q92731); assay: OT_ER_ERbERb_0480: Odyssey Thera (OT) 8-hour HEK293T Protein-Complementation Assay for Estrogen Receptor-beta/-beta Homodimer (AID 2283357);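 also: active means signal gain over DMSO baseline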
In short: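 Fluorescence intensity, nuclear for agonists and nuclear plus cytoplasmic for antagonists, was quantified by laser scanning cytometry versus vehicle after 8 h treatment. The cells were HEK293T stably carrying ER beta LBD fragment-complementation partners.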

[5] = biological target: Retinoic acid receptor alpha (Homo sapiens) (UniProt P10276); assay: NVS_NR_hRAR_Antagonist: NovaScreen (NVS) Nuclear Receptor Binding Assay for human Retinoic Acid Alpha Receptor Antagonism (RAR) (AID 2283358)
In short: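 Cell-free TR-FRET binding assay with extracted human RARalpha in antagonist mode, read 2 h after dosing. Loss of signal was fitted relative to DMSO; the primary screen used 25 uM in duplicate, with concentration series on follow-up.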

[6] = biological target: T1, Estrogen receptor (Homo sapiens) + Estrogen receptor beta (Homo sapiens); assay: OT_ER_ERaERb_0480: Odyssey Thera (OT) 8-hour HEK293T Protein-Complementation Assay for Estrogen Receptor-alpha/-beta Heterodimer (AID 2283352)
In short: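 Fluorescence intensity readout from a protein-fragment complementation reporter in HEK293T; ER-alpha/ER-beta LBD heterodimer. Dosing 8 h. Gain-of-signal fit relative to DMSO negative control; laser scanning cytometry of whole-well cell population.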

PGR (gene 5241) = PGR (gene 5241) (UniProt P06401); assay: NVS_NR_hPR: NovaScreen (NVS) Nuclear Receptor Binding Assay for human Progestron Receptor (PR) (AID 2283360);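 also: active means loss of bound radioligand signal versus DMSO baseline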
In short: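 Cell-free radioligand binding using receptor protein extracted from T47D cells, read by scintillation counting 18 hours after dosing. Loss of signal relative to DMSO baseline indicates displacement; primary screen single concentration 25 uM in duplicate, actives followed in concentration series.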

[7] = biological target: human Peroxisome Proliferator-activated Receptor alpha (PPARa), PPARA (gene 5465) (UniProt Q07869); assay: NVS_NR_hPPARa: NovaScreen (NVS) Nuclear Receptor Binding Assay for human Peroxisome Proliferator-activated Receptor alpha (PPARa) (AID 2283359);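 also: activity means loss of TR-FRET signal versus DMSO baseline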
In short: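 Cell-free TR-FRET binding assay with extracted PPARα protein, read 1 h after dosing. Primary screen in duplicate at 25 uM, with actives retested in concentration series. Loss of signal versus DMSO.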

[8] = biological target: Retinoic acid receptor alpha (Homo sapiens) (UniProt P10276); assay: NVS_NR_hRARa_Agonist: NovaScreen (NVS) Nuclear Receptor Binding Assay for human Retinoic Acid Alpha Receptor Agonism (RAR) (AID 2283361)
In short: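 Cell-free TR-FRET binding readout with extracted receptor protein, read 2 hours after dosing; gain-of-signal fitted relative to DMSO. Screened in duplicate at 25 uM, actives then run in concentration-response.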

Estrogen receptor beta (Homo sapiens), sequence (Q92731 whole entry, looked up, the tested form may be a part): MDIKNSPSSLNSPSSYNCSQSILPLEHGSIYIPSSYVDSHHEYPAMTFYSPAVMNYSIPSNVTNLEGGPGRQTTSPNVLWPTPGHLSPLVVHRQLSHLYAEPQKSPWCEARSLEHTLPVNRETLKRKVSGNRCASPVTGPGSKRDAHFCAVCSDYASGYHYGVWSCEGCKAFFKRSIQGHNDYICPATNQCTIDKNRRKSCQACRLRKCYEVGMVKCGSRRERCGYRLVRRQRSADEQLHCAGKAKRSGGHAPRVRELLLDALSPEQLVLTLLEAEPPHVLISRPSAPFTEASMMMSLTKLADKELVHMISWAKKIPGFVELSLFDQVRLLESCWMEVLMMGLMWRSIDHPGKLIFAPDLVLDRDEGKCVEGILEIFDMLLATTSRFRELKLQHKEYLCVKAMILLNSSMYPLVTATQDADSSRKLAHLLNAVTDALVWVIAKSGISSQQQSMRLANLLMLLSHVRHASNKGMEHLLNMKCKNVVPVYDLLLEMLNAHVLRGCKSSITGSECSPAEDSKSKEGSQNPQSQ
Retinoic acid receptor alpha (Homo sapiens), sequence (P10276 whole entry, looked up): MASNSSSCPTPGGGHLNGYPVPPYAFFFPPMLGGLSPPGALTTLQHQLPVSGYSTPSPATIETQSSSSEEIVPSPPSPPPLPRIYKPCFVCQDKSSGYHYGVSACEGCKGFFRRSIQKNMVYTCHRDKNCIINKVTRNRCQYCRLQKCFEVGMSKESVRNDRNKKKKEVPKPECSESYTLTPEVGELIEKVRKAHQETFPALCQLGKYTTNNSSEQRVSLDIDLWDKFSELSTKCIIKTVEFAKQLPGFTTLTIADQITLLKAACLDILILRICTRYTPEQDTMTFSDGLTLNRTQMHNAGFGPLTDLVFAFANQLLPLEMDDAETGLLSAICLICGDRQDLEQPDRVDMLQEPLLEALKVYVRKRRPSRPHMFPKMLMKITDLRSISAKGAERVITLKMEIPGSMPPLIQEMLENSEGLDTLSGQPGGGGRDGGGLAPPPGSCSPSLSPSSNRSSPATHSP
T1 sequence (P03372 whole entry, looked up, the tested form may be a part): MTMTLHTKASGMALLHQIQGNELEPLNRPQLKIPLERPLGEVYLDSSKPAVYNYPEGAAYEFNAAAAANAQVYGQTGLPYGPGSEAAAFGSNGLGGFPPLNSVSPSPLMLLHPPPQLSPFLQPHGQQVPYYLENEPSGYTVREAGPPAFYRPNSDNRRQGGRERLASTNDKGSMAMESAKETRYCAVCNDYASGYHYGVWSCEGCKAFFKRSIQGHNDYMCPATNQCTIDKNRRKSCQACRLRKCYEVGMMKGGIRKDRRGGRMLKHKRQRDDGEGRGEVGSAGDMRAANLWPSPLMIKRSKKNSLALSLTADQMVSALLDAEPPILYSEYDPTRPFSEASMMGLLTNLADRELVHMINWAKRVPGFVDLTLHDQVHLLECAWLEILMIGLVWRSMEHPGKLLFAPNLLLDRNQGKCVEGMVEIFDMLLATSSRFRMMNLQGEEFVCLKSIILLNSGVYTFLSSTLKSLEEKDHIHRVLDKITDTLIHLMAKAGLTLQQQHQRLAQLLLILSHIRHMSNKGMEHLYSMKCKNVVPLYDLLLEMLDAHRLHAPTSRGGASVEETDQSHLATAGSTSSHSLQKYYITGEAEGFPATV
T1 sequence (Q92731 whole entry, looked up, the tested form may be a part): as the sequence (Q92731 whole entry, looked up, the tested form may be a part) above
Androgen Receptor/SRC-1 Co-activator, AR (gene 367), sequence (P10275 whole entry, looked up, the tested form may be a part): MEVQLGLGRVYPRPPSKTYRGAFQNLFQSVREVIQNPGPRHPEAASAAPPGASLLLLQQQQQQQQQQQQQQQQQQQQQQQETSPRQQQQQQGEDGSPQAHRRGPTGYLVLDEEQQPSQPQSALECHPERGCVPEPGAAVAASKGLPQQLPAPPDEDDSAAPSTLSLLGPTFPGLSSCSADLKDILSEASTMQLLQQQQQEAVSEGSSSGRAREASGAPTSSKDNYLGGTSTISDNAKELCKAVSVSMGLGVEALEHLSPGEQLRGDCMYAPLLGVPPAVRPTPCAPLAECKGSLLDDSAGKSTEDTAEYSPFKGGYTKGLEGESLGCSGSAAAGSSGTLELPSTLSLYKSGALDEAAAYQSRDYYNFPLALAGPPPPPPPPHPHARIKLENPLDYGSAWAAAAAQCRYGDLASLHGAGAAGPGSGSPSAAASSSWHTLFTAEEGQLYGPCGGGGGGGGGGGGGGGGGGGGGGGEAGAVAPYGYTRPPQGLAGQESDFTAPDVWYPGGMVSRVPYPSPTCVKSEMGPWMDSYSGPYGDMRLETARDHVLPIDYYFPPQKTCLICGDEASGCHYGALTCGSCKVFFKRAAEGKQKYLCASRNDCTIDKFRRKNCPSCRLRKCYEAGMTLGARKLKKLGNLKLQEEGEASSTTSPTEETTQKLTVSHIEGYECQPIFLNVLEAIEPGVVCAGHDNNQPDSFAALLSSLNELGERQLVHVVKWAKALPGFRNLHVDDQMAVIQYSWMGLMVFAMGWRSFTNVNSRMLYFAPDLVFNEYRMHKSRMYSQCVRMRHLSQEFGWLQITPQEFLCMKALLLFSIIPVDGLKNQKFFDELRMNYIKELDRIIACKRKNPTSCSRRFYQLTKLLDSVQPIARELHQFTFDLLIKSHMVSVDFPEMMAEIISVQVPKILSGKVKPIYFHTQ
PGR (gene 5241), sequence (P06401 whole entry, looked up): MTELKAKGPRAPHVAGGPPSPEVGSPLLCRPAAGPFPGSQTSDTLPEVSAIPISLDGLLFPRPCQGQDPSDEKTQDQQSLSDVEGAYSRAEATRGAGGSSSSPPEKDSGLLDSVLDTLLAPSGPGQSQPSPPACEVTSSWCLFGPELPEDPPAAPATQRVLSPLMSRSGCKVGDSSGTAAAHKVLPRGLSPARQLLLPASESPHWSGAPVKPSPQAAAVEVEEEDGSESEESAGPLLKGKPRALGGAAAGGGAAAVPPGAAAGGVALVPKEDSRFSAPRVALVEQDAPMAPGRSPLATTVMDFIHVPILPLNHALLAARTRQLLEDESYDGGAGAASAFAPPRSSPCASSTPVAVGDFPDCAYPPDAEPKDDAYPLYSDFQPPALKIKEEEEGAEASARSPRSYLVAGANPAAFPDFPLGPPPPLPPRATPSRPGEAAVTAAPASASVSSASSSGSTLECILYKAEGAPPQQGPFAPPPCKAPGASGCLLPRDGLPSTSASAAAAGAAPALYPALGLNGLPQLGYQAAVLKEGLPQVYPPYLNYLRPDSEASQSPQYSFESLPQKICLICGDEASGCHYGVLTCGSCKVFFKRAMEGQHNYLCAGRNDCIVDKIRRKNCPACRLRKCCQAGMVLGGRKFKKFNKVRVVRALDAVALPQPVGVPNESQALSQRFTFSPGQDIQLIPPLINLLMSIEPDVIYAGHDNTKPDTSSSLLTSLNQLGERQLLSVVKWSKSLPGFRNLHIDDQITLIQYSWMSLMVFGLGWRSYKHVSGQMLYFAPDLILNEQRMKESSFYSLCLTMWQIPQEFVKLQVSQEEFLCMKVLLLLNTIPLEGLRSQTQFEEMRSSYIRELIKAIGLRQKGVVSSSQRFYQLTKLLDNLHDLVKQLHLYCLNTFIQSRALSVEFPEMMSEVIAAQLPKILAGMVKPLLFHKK
human Peroxisome Proliferator-activated Receptor alpha (PPARa), PPARA (gene 5465), sequence (Q07869 whole entry, looked up): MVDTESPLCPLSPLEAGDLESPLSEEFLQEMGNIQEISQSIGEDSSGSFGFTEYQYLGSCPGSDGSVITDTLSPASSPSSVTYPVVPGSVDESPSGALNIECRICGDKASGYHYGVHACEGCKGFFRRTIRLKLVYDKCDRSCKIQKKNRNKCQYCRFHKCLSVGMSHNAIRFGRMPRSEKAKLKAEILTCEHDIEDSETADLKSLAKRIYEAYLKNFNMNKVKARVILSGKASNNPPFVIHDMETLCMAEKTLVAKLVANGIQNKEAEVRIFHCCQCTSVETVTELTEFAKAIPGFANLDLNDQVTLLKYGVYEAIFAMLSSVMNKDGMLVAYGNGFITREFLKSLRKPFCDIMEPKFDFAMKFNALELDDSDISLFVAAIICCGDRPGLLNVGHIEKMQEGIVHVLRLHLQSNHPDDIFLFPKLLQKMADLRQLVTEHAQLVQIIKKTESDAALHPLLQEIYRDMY

COP(=O)(OC)OC(Br)C(Cl)(Cl)Br (centres undefined)
AC50 [1]: 32.5 µM (active) | outcome [2]: inactive | outcome [3]: inactive

CCOP(=S)(OCC)OC(Cl)C(Cl)(Cl)Cl (centres undefined)
AC50 [4]: 38.6 µM (active)

COc1ccc(C(=CC(=O)N2CCOCC2)c2ccc(Cl)cc2)cc1OC
outcome [1]: inactive | outcome [2]: inactive | outcome [4]: inactive | outcome [5]: inactive

CN(C)C(=O)Nc1cccc(C(F)(F)F)c1
outcome [4]: inactive

Cc1cc(C2CC2)nc(Nc2ccccc2)n1
outcome [6]: inactive | AC50 [3]: 40 µM (active) | AC50 [4]: 50 µM (active) | outcome [5]: inactive

CCCOc1nn(C(=O)NS(=O)(=O)c2ccccc2C(=O)OC)c(=O)n1C
outcome [1]: inactive | outcome [2]: inactive

COP(=O)(NC(C)=O)SC (centres undefined)
outcome [4]: inactive

CC(COc1ccc(Oc2ccccc2)cc1)Oc1ccccn1 (centres undefined)
outcome [1]: inactive | outcome [2]: inactive | outcome [4]: inactive | outcome (PGR (gene 5241)): inactive

O=c1ccc(=O)[nH][nH]1
outcome [1]: inactive | outcome [2]: inactive

CCOP(=O)(NC(C)C)Oc1ccc(SC)c(C)c1 (centres undefined)
outcome [1]: inactive | outcome [2]: inactive | outcome [4]: inactive | outcome [5]: inactive

COP(=O)(OC)SCn1c(=O)oc2cc(Cl)cnc21
AC50 [1]: 57.8 µM (active) | outcome [2]: inactive

C[N+]1(C)CCCCC1
outcome [1]: inactive | outcome [4]: inactive

C=C(C)[C@H]1Cc2c(ccc3c2O[C@@H]2COc4cc(OC)c(OC)cc4[C@@H]2C3=O)O1
AC50 [1]: 0.088 µM (active) | AC50 [2]: 0.973 µM (active) | outcome (PGR (gene 5241)): inactive

Cc1nn(-c2cc(NS(C)(=O)=O)c(Cl)cc2Cl)c(=O)n1C(F)F
outcome [1]: inactive | outcome [2]: inactive

CC(=NC#N)N(C)Cc1ccc(Cl)nc1
outcome [4]: inactive

FC(F)C(F)(F)OCC(Cn1cncn1)c1ccc(Cl)cc1Cl (centres undefined)
outcome [4]: inactive

CN(C)[C@@H]1C(=O)C(C(N)=O)=C(O)[C@@]2(O)C(=O)C3=C(O)c4c(O)cccc4[C@@](C)(O)[C@H]3[C@H](O)[C@@H]12
AC50 [7]: 14.1 µM (active)

O=[N+]([O-])c1cc(C(F)(F)F)c(Cl)c([N+](=O)[O-])c1Nc1ncc(C(F)(F)F)cc1Cl
outcome [8]: inactive
